Only some compounds are listed: those with a hit (about 1.6% of all), similar ones and a draw of the others.
Insulin prom inh: inhibitors of insulin promoter-driven GFP, primary screen, imaging, TRM-6 cells (human fetal islet line), eGFP reporter, cell count; 130,000 compounds, 0.9% hits; reporter expression induced with tamoxifen; inhibition, % at 2 µM;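 active = inhibition above the mean plus 3 SD, with well images judged a real hit on visual review, cut at about 60% in these data, passing the limit was not always enough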
Phagocyt inh: inhibitors of macrophage phagocytosis, primary screen, imaging, J774A.1 cells, IgG beads | 110,000 compounds, 0.07% hits | J774A.1 macrophage IgG-bead phagocytosis | inhibition, % at 5 µM;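 active = inhibition above the mean of the plate negative controls plus 5 SD, cut at about 13% in these data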;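 note: phagocytic index as fraction of beads internalized from green versus red external bead signal; plate controls were DMSO negative control for no effect and cytochalasin-D positive control for full effect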
E-sel TNF inh: E-selectin induction blockers in HUVEC – imaging, immunofluorescence, high content, primary screen; HUVEC TNFa-induced E-selectin immunofluorescence; inhibition, % at 2 µM; 120,000 compounds, 0.71% hits;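 active = inhibition above the batch mean plus 3 SD, and confirmed as a hit on visual image review, cut at about 43% in these data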;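 note: 0% = TNF-stimulated DMSO wells and 100% = unstimulated control wells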
TNFa cytotox: cytotoxicity in TNFa-stimulated HUVEC, primary screen, cytotoxicity control for VCAM1 expression modulator project, imaging, Hoechst nuclei count | 93,000 compounds, 0.17% hits | cell count reduction, % at 2 µM | HUVEC TNFalpha-stimulated, Hoechst cell count | AID 848, 2007;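 active = cell count reduction exceeding the screen mean by over 5 SD, scaled to untreated wells per plate, cut at about 78% in these data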;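 note: cells counted after 24 h of TNF alpha exposure following the 1 h pretreatment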
F-actin modifier: modifiers of F-actin cytoskeleton organization, primary screen, imaging, HUVEC, phalloidin staining, high-content imaging; 91,000 compounds, 0.18% hits; inhibition, % at 2 µM; HUVEC TNFa F-actin phalloidin imaging;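 active = inhibition above the batch mean plus 3 SD and confirmed as a hit by visual image inspection, cut at about 30% in these data, passing the limit was not always enough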
VCAM1 TNFa inh: inhibitors of TNFa-induced VCAM1 expression, primary screen, imaging, HUVEC, TNFa stimulus, immunofluorescence; 95,000 compounds, 0.48% hits; HUVEC TNFa-induced VCAM-1 immunofluorescence, high-content imaging; inhibition, % at 2 µM;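 active = inhibition above the batch mean plus 3 SD, with images confirmed as a hit by eye, cut at about 37% in these data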;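 note: 0% = TNF-stimulated DMSO wells and 100% = unstimulated control wells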
* marks the source's active call; other numbers are inactive results.

How did COc1ccc(NC(=O)C(C)N2C(=O)c3ccccc3C2=O)cc1S(=O)(=O)N1CCOCC1 (centres undefined) do in these assays?
Insulin prom inh: 0.0

What do the screens show for `COc1ccc2c(c1)-c1nc(/N=C/c3ccc(O)cc3)sc1CC2`?
Insulin prom inh: 76.9*; Phagocyt inh: -6.0; E-sel TNF inh: 8.0

How did O=C(c1ccc([N+](=O)[O-])cc1)N(Cc1ccc(Cl)cc1)N1C(=O)CCCC1=O do in these assays?
Insulin prom inh: -16.7; Phagocyt inh: -0.1; E-sel TNF inh: 21.5; TNFa cytotox: 3.2; F-actin modifier: 8.6; VCAM1 TNFa inh: 46.3*

Results for Cn1c(=O)c2c(ncn2CC(N)=O)n(C)c1=O ?
Insulin prom inh: 28.6; Phagocyt inh: -0.6; E-sel TNF inh: 46.9; TNFa cytotox: -2.8; F-actin modifier: -44.5; VCAM1 TNFa inh: 3.1

What do the screens show for `Cc1cccc2cc3c(N)c(C(=O)N4CCc5ccccc54)sc3nc12`?
Insulin prom inh: -233.3; Phagocyt inh: -5.5

How did CCOC(=O)c1cnc(-c2ccccc2)nc1N(C)C do in these assays?
Insulin prom inh: -85.7; Phagocyt inh: -0.5; E-sel TNF inh: -0.2; TNFa cytotox: -10.2; F-actin modifier: -0.2; VCAM1 TNFa inh: 2.9

Results for CCCCOC(=O)CCn1c(=S)oc2ccccc21 ?
Insulin prom inh: 25.0; Phagocyt inh: -0.4; E-sel TNF inh: 66.4*; TNFa cytotox: 0.0; F-actin modifier: -54.9; VCAM1 TNFa inh: -4.7

Results for CN1CCCCc2c1[nH]c1ccccc1c2=O ?
Insulin prom inh: -42.9; Phagocyt inh: -4.9; E-sel TNF inh: 13.7; TNFa cytotox: -46.7; F-actin modifier: 18.6; VCAM1 TNFa inh: 85.8*

Results for CN(C)c1ccc(C(=O)c2ccccc2)cc1 ?
Insulin prom inh: 40.0; Phagocyt inh: 0.2; E-sel TNF inh: 2.5; TNFa cytotox: 2.9; F-actin modifier: -4.1; VCAM1 TNFa inh: 1.2

How did Clc1cccc(Nc2nc(-c3cccnc3)cs2)c1 do in these assays?
Insulin prom inh: 33.3

How did NS(=O)(=O)c1ccc(CCNC(=O)/C=C/c2ccccc2[N+](=O)[O-])cc1 do in these assays?
Insulin prom inh: 53.3

Results for COc1ccc(C(=O)C(CN2CCOCC2)c2ccccc2)cc1 (centres undefined) ?
Insulin prom inh: 91.8*; Phagocyt inh: -0.6; E-sel TNF inh: -23.7; TNFa cytotox: 0.4; VCAM1 TNFa inh: 51.2*

Results for CCOc1ccc(CN(C(=O)c2oc3cc(C)ccc3c2C)C2CCS(=O)(=O)C2)cc1 (centres undefined) ?
Insulin prom inh: 65.6*; Phagocyt inh: -1.2; E-sel TNF inh: -1.7; TNFa cytotox: 3.9; F-actin modifier: -11.5; VCAM1 TNFa inh: 18.6

Results for O=C(NCc1ccc(Cl)cc1)C(=O)NCC1OCCN1C(=O)c1ccc(Cl)cc1 (centres undefined) ?
Insulin prom inh: 69.2*

Results for Cc1ccc(S(=O)(=O)N2CCN(C(=O)C3COc4ccccc4O3)CC2)cc1C (centres undefined) ?
E-sel TNF inh: 79.0*; TNFa cytotox: -10.5; F-actin modifier: 8.9; VCAM1 TNFa inh: 6.1

Results for CCOc1cc(S(=O)(=O)Nc2ccccc2CC)ccc1Cl ?
Insulin prom inh: 28.6; Phagocyt inh: -2.0; E-sel TNF inh: 1.0; TNFa cytotox: 78.8*; F-actin modifier: -3.0; VCAM1 TNFa inh: 97.5*

Results for O=C(c1cccs1)N1CCN=C1SCc1ccccc1 ?
Insulin prom inh: -51.7; Phagocyt inh: -0.5; E-sel TNF inh: 43.7*; TNFa cytotox: -2.1; F-actin modifier: -16.4; VCAM1 TNFa inh: 6.1

What do the screens show for `Cc1ccc(S(=O)(=O)Nc2ncc(C(F)(F)F)cc2Cl)cc1`?
Insulin prom inh: -17.6

Results for Cc1ccc(N=Nc2c(N)nn3c(C)cc(C)nc23)cc1 ?
Insulin prom inh: 81.8*; Phagocyt inh: -9.8

What do the screens show for `CCN(CC)S(=O)(=O)c1ccc(C)c(NC(=S)N2CCN(Cc3ccc4c(c3)OCO4)CC2)c1`?
Insulin prom inh: 31.6

What do the screens show for `Cc1ccc(C)c(NC(=S)NC(NC(=O)Cc2cccc3ccccc23)C(Cl)(Cl)Cl)c1` (centres undefined)?
Insulin prom inh: 4.3; E-sel TNF inh: -19.6; F-actin modifier: -15.3; VCAM1 TNFa inh: 67.2*

Results for CCOC(=O)C1(Cc2ccccc2C(F)(F)F)CCN(C2CCN(C(C)C)CC2)CC1 ?
Insulin prom inh: -112.5

Results for COc1ccc(C(=O)OCC(=O)N2CCCC2=O)c(OC)c1 ?
Insulin prom inh: 41.2
